According to PubChem BioAssay (Tox21):
Values joined by “and” are separate entries in the source; they are usually repeats but may differ in a detail not shown here. Identical values can stand only once. Results filed as inconclusive are left out. Some structures have more than one record in an assay (separate samples or runs), and their calls can disagree. Active and inactive are the calls of the source. Calls follow the shape of the dose curve; as a rule, active = well fitted curve in the direction sought with a large enough effect in the repeat runs; inconclusive = weak or mixed curves; inactive = no such curve, though single readings can be large; an effect the other way counts as inactive or inconclusive.

Legend:
[1] = Caspase-3/7 induction in HepG2 cells by small molecules, qHTS assay (AID 1346978); also: nearly all actives have a fitted effect of over 15% in size; also: potency is read from the fitted curve at half-maximal effect
Summary of the method: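 Wild-type HepG2 cells, 2,000/well, settled 5 hr at 37 C and 5% CO2, then compound-treated for 17 hr; caspase-3/7 activity read by luminescent Caspase-Glo 3/7 after 30 min at room temperature.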

[2] = Caspase-3/7 induction in HepG2 cells by small molecules, qHTS cell viability counter screen (AID 1346981); also: nearly all actives have a fitted effect of over 30% in size; also: potency is read from the fitted curve at half-maximal effect
Summary of the method: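 Steps: seed 2,000 HepG2 cells per well; incubate 5 hr at 37 C; pin-add compounds in DMSO; incubate 16 hr; add CellTiter-Fluor; after 1 hr at 37 C and 5% CO2, read fluorescence.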

[3] = molecular target: Nuclear receptor subfamily 1 group I member 2 (Rattus norvegicus) (UniProt Q9R1A7); assay: Rat pregnane X receptor (rPXR) activation by small molecules, qHTS assay (AID 1346983); conditions: rPXR luciferase reporter cells, One-Glo luminescence, 24 h; max activation: stronger effect = higher value; also: nearly all actives have a fitted effect of over 20% in size
Summary of the method: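 Cell-based rPXR activation assay: rPXR cells, 2,000 per well, rested 5hr at 37 C, then exposed to compounds in DMSO for 24 hr at 37 C. Luciferase activity read by One-Glo luminescence after 30 min at room temperature.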

[4] = molecular target: Nuclear receptor subfamily 1 group I member 2 (Homo sapiens) (UniProt O75469); assay: CYP3A4 induction through human pregnane X receptor (PXR) by small molecules, qHTS assay (AID 1346984); also: nearly all actives have a fitted effect of over 40% in size; also: potency is read from the fitted curve at half-maximal effect
Summary of the method: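 Steps: seed DPX-2 cells, 5 hr at 37C; pin-transfer compounds; 24 hr at 37C; add Luciferin-IPA (3uM final), 3 hr at 37C; add One-Glo, 30 min RT; read luminescence.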

[5] = molecular target: Cytochrome P450 2D6 (Homo sapiens) (UniProt P10635); assay: Cytochrome P450 Family 2 Subfamily D Member 6 (CYP2D6) small molecule antagonists: luciferase reporter qHTS assay (AID 1671196); also: nearly all actives have a fitted effect of over 50% in size; also: potency is read from the fitted curve at half-maximal effect
Summary of the method: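 P450-Glo format: CYP2D6 converts a proluciferin substrate to luciferin in an NADPH-driven reaction lasting 1 h at room temperature. Light output, proportional to CYP2D6 activity, reflects interference by test chemicals.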

[6] = molecular target: Cytochrome P450 2C19 (Homo sapiens) (UniProt P33261); assay: Cytochrome P450 Family 2 Subfamily C Member 19 (CYP2C19) small molecule antagonists: luciferase reporter qHTS assay (AID 1671197); also: nearly all actives have a fitted effect of over 65% in size; also: potency is read from the fitted curve at half-maximal effect
Summary of the method: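 Compounds were tested on CYP2C19 activity via proluciferin conversion to luciferin. The 37C, 1 h reaction followed NADPH addition; detection reagent stopped it.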

[7] = Caspase-3/7 induction in CHO-K1 cells by small molecules, qHTS assay (AID 1346980); also: nearly all actives have a fitted effect of over 15% in size; also: potency is read from the fitted curve at half-maximal effect
Summary of the method: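 Wild-type CHO-K1 cells exposed to compounds for 17hr at 37 C, 5% CO2. Caspase-3/7 activity then measured by Caspase-Glo 3/7 luminescence after 30min at room temperature.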

[8] = molecular target: Nuclear receptor subfamily 1 group I member 2 (Homo sapiens) (UniProt O75469); assay: Human pregnane X receptor (PXR) small molecule agonists, qHTS assay (AID 1346982); also: nearly all actives have a fitted effect of over 35% in size; also: potency is read from the fitted curve at half-maximal effect
Summary of the method: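 Agonist mode qHTS: PXR-Luc HepG2 cells plated 5 hr before DMSO-dissolved compounds were pinned in, cultured 24 hr at 37 C, 5% CO2; ONE-Glo luminescence readout.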

[9] = molecular target: Cytochrome P450 2C9 (Homo sapiens) (UniProt P11712); assay: Cytochrome P450 Family 2 Subfamily C Member 9 (CYP2C9) small molecule antagonists: luciferase reporter qHTS assay (AID 1671198); also: nearly all actives have a fitted effect of over 50% in size; also: potency is read from the fitted curve at half-maximal effect
Summary of the method: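 P450-Glo proluciferin substrate with CYP2C9 enzyme; 10 min RT preincubation, then NADPH regeneration 1 h at 37C; luciferin detection reagent 20 min RT, luminescence in relative luminescence units.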

[10] = Caspase-3/7 induction in CHO-K1 cells by small molecules, qHTS cell viability counter screen (AID 1346979); also: nearly all actives have a fitted effect of over 35% in size; also: potency is read from the fitted curve at half-maximal effect
Summary of the method: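 CellTiter-Fluor viability check, qHTS format: wild-type CHO-K1, 16hr compound treatment, 1hr reagent incubation, fluorescence read.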
% is scaled to controls: 0 for no effect and ±100 for the full control effect.

Sequence of Cytochrome P450 2D6 (Homo sapiens) (P10635 whole entry, looked up): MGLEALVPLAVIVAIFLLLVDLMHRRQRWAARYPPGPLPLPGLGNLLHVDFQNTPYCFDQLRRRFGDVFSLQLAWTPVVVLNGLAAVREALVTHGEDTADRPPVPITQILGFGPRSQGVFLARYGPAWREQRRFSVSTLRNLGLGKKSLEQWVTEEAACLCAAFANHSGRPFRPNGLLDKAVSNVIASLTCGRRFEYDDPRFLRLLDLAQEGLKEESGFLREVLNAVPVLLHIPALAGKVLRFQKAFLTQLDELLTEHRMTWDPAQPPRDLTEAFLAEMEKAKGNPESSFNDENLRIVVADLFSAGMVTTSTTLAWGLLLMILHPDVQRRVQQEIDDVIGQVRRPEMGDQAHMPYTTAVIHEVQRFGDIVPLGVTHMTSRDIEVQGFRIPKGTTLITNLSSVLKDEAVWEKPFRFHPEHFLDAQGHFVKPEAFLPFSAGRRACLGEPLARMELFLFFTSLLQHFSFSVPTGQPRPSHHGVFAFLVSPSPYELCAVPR
Sequence of Cytochrome P450 2C9 (Homo sapiens) (P11712 whole entry, looked up): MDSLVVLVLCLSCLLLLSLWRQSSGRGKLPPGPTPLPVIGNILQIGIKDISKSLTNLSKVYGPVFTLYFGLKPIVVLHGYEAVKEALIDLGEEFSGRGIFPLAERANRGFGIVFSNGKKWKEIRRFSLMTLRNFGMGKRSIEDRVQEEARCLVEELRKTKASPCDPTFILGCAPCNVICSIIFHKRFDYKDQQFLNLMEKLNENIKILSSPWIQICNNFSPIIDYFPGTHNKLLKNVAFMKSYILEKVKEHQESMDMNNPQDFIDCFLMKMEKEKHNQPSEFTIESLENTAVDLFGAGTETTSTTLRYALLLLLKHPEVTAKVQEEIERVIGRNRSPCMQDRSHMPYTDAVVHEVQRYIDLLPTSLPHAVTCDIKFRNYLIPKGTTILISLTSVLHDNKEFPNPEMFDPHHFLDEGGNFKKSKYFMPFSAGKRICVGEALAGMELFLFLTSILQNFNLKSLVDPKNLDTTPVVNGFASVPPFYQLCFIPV
Sequence of Nuclear receptor subfamily 1 group I member 2 (Homo sapiens) (O75469 whole entry, looked up): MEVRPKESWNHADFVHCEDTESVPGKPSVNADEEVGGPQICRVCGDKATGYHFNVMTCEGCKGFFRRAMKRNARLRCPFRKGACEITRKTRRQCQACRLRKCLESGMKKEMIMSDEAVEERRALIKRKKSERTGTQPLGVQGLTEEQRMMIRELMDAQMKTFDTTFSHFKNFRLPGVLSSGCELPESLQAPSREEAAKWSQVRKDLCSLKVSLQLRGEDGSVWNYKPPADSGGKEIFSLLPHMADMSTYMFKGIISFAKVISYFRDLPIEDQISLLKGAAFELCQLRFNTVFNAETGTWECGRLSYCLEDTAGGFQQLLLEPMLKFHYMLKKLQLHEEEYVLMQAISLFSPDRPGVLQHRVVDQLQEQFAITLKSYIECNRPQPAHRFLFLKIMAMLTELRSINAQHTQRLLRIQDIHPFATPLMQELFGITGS
Sequence of Cytochrome P450 2C19 (Homo sapiens) (P33261 whole entry, looked up): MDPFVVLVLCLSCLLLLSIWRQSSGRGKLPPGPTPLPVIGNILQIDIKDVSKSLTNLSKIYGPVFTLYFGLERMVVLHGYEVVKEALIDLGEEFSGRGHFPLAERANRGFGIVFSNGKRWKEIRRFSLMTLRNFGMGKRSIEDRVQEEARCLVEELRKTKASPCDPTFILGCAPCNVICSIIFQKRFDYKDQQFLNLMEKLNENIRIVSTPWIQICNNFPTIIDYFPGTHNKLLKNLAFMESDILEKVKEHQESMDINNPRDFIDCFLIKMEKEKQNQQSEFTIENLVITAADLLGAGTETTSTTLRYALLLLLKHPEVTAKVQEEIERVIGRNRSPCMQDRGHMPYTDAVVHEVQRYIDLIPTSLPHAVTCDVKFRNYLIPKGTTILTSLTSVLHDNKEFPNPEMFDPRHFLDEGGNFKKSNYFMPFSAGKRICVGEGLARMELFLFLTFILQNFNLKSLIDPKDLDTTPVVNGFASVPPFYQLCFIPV
Sequence of Nuclear receptor subfamily 1 group I member 2 (Rattus norvegicus) (Q9R1A7 whole entry, looked up): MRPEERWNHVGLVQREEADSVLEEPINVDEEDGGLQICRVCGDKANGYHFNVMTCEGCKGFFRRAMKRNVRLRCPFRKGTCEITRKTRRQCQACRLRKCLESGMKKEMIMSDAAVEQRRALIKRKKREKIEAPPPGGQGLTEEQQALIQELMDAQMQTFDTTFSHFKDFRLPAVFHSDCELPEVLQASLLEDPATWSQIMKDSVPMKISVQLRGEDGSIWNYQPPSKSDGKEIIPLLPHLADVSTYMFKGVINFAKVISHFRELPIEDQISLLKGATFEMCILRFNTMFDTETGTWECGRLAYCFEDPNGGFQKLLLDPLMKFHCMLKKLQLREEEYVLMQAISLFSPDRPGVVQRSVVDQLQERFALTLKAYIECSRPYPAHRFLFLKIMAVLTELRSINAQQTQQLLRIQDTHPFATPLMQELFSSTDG

CCCSS/C(CCO)=C(\C)N(C=O)Cc1cnc(C)nc1N
active: Potency [5] 34.7 µM
inactive: Potency [1] | Potency [2] | max activation [3] 9.56% | Potency [4] | Potency [6]

CCC(C)(C)c1cc(O)c(C(C)(C)CC)cc1O
active: Potency [8] 30.6 µM | Potency [6] 31.7 µM | Potency [9] 63.3 µM
inactive: Potency [1] | Potency [7] | Potency [5]

CCCCNc1c(C(=O)OCC)c(C)nc2c1cnn2CC
active: Potency [8] 29.8 µM | Potency [9] 27.5 µM
inactive: Potency [1] | Potency [7] | Potency [2] | Potency [5]

CC1=C(/C=C/C(C)=C/C=C/C(C)=C\C=O)C(C)(C)CCC1
active: Potency [10] 57.9 µM | Potency [8] 51.6 µM | Potency [6] 37.8 µM | Potency [9] 59.9 µM
inactive: Potency [1]

CC(C)c1ccc(O)c(C(C)C)c1
inactive: Potency [2] | Potency [8] | Potency [5]
active: Potency [1] 61.1 µM | Potency [6] 7.1 µM | Potency [9] 35.6 µM

COc1cccc(CCc2ccccc2OCC(CN(C)C)OC(=O)CCC(=O)O)c1 (configuration not stated)
active: Potency [4] 12.6 µM | Potency [5] 0.692 µM | Potency [6] 34.7 µM
inactive: Potency [10] | Potency [7] | Potency [2] | Potency [8] | max activation [3] -1.75% | Potency [9]

CCCN(CCc1cccs1)[C@H]1CCc2c(O)cccc2C1
active: Potency [5] 0.389 µM | Potency [6] 2.45 µM | Potency [9] 15.5 µM
inactive: Potency [1] | Potency [7] | Potency [2] | Potency [8] | max activation [3] -1.95% | Potency [4]

CCN(CC)CCSC(=O)C(c1ccccc1)c1ccccc1
active: Potency [5] 4.9 µM | Potency [6] 6.92 µM | Potency [9] 17.4 µM
inactive: Potency [1] | Potency [7] | Potency [2] | max activation [3] 3.39% and -0.327% | Potency [4]

CN(C)CCOC(c1ccccc1)c1ccccc1 (tested in a mixture with another compound)
inactive: Potency [1] | Potency [7]
active: Potency [8] 61.6 µM

Oc1ccc(-c2ccc(O)cc2)cc1
active: Potency [8] 48.9 µM
inactive: Potency [1] | Potency [7] | Potency [6] | Potency [9]

COc1cc(C(C)C)c2c(c1)S(=O)(=O)N(COc1cc(=O)n3cccc(OCCN4CCCCC4)c3n1)C2=O
inactive: caspase activation [1] 0.878% [at 19 µM]
active: Potency [8] 13 µM

Cc1ccc(CCn2c3c(c4cc(Cl)ccc42)CN(C)CC3)cn1
active: Potency [8] 33.5 µM | Potency [5] 7.76 µM | Potency [6] 17.4 µM
inactive: Potency [1] | Potency [7] | Potency [9]

COc1ccc(-n2nc(CCC(=O)N(C)O)cc2-c2ccc(Cl)cc2)cc1
inactive: Potency [1] | Potency [7]
active: Potency [8] 29.8 µM | Potency [5] 15.5 µM | Potency [6] 8.71 µM | Potency [9] 3.89 µM

CC1CCCCN1CCCOC(=O)c1ccc(OC2CCCCC2)cc1 (configuration not stated)
inactive: Potency [1] | Potency [7] | Potency [2] | Potency [6] | Potency [9]
active: Potency [5] 15.5 µM

C[n+]1c2cc(N)ccc2cc2ccc(N)cc21 (tested in a mixture with another compound)
active: Potency [1] 9.44 µM | Potency [5] 15.5 µM | Potency [6] 38.9 µM
inactive: Potency [7] | max activation [3] -10.5% | Potency [9]

C=C[C@](C)(O)CC[C@@H]1[C@@]2(C)CCCC(C)(C)[C@@H]2CC[C@@]1(C)O
active: Potency [1] 68.6 µM | Potency [10] 54.5 µM | Potency [8] 9.69 µM | Potency [6] 1 µM | Potency [9] 3.17 µM

OCCCS
inactive: Potency [1] | Potency [2] | Potency [8] | Potency [5] | Potency [6] | Potency [9]

SCCCCCCCCS
inactive: Potency [1] | Potency [10] | Potency [8] | Potency [5] | Potency [6] | Potency [9]

O=C(Nc1ccc(Cl)c(Cl)c1)c1cc(Cl)cc(Cl)c1O
inactive: Potency [1]
active: Potency [10] 7.7 µM | Potency [8] 10.9 µM | Potency [9] 11.2 µM

C[C@@]12C(=O)OC(=O)[C@]1(C)C1CCC2O1
active: Potency [10] 10.6 µM | Potency [7] 23.7 µM | Potency [2] 2.98 µM | Potency [8] 1.06 µM
inactive: max activation [3] -13% | Potency [4] | Potency [5] | Potency [6] | Potency [9]

CCC(=O)OCCc1ccccc1
active: Potency [9] 13.6 µM
inactive: Potency [1] | Potency [7] | Potency [2] | Potency [8] | Potency [5] | Potency [6]

Nc1ccc2cc3ccc(N)cc3nc2c1
71 µM (active) and inactive: Potency [6]
inactive: Potency [9]
active: Potency [1] 30.6 µM and 29.8 µM | Potency [7] 4.86 µM and 11.9 µM | Potency [5] 39.9 µM

CC(=O)OC(OC(C)=O)c1ccc([N+](=O)[O-])o1
inactive: Potency [7]
active: Potency [10] 15.6 µM | Potency [2] 62.2 µM | Potency [8] 24.8 µM | Potency [6] 16.2 µM

O=C1NCCN1CCN1CCC(c2cn(-c3ccc(F)cc3)c3ccc(Cl)cc23)CC1
inactive: Potency [6] | Potency [9]
active: Potency [10] 26.6 µM | Potency [7] 26.6 µM | Potency [2] 29.8 µM | Potency [5] 4.36 µM

O=C(O)c1cccc(Cl)n1
inactive: Potency [10] | Potency [7] | Potency [2] | Potency [8] | Potency [6] | Potency [9]

CCCCCCCCCCCCCCCC
active: Potency [9] 39.9 µM
inactive: Potency [10] | Potency [7] | Potency [2] | Potency [8] | Potency [5] | Potency [6]

CC(=O)Nc1ccc(O)cc1
32.9 µM (active) and inactive: Potency [5]
inactive: Potency [10] | Potency [7] | Potency [2] | Potency [8] | Potency [6] | Potency [9]
